This passage reports binding signal results from paper PMC4081100, “A DNA-binding-site landscape and regulatory network analysis for NAC transcription factors in Arabidopsis thaliana”.

Assay in all cases: universal protein binding microarray (PBM); transcription factors of Arabidopsis thaliana; high values mean tight binding
The target of one assay is T1, GST-ANAC092(1-176) (Arabidopsis thaliana, UniProt Q9FKA0 1-176).
T1 sequence: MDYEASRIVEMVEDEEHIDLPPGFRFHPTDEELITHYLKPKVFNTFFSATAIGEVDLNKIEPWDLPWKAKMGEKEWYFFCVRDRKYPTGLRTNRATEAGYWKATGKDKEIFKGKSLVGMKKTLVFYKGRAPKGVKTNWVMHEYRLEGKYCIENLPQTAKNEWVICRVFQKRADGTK
The note with it: protein: recombinant; tags: GST; chain copies: 2; dsDNA, one strand shown. The essentials:
(§1)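 Binding is expressed as the normalised enrichment score (E-score). Proteins carrying a GST tag, whether NAC-domain, full-length or DNA-binding-domain forms, were induced in cells, and zinc acetate was added for zinc-finger proteins. After purification on glutathione–Sepharose 4B and quantification by A280 or anti-GST western blot, each was applied in duplicate at 200 to 500 nM final to custom all-10-mer Agilent 4 × 180K arrays made double-stranded by primer extension. Gapped and ungapped 8-mers were scored.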

A further assay has as its target GST-NTL6(1-168) (Arabidopsis thaliana, UniProt Q9SCK6 1-168). The note with it: protein: recombinant; tags: GST; chain copies: 2; dsDNA, one strand shown. The essentials: as §1
Another assay has as its target T2, GST-ANAC055(1-171) (Arabidopsis thaliana, UniProt Q9LDY8 1-171).
T2 sequence: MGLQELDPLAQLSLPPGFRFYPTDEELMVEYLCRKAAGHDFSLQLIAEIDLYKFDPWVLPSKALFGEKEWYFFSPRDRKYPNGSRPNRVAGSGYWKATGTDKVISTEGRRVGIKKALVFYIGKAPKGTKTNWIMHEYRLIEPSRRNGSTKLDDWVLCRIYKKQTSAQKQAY
The note with it: protein: recombinant; tags: GST; chain copies: 2; dsDNA, one strand shown. The essentials:
as §1

The target in another assay is T3, GST-NAP(1-166) (Arabidopsis thaliana, UniProt O49255 1-166).
T3 sequence: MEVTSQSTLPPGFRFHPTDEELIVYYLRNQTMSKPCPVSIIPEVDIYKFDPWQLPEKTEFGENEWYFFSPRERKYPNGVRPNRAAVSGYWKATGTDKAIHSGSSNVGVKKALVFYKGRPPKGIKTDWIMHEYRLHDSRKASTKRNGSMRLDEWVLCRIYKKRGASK
The note with it: protein: recombinant; tags: GST; chain copies: 2; dsDNA, one strand shown. A digest of the protocol: as §1

A further assay concerns the target T4, GST-NST2(1-184) (Arabidopsis thaliana, UniProt Q9M274 1-184).
T4 sequence: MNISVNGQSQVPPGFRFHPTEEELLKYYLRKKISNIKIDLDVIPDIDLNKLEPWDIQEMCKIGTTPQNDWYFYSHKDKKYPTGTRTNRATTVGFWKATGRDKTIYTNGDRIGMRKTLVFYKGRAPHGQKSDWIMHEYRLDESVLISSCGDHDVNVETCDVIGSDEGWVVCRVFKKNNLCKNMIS
The conditions noted are these: protein: recombinant; tags: GST; chain copies: 2; dsDNA, one strand shown. A digest of the protocol: as §1

A further assay deals with T5, GST-SND1(1-203) (Arabidopsis thaliana, UniProt Q9LPI7 1-203).
T5 sequence: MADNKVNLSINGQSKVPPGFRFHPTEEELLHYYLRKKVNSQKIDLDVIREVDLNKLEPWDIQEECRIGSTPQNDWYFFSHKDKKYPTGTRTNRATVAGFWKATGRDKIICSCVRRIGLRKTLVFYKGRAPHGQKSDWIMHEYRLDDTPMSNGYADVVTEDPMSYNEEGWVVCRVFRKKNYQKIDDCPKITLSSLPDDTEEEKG
The conditions noted are these: protein: recombinant; tags: GST; chain copies: 2; dsDNA, one strand shown. The essentials: as §1

The target of a further assay is T6, GST-VND3 NAC domain (Arabidopsis thaliana, UniProt Q9FH59 12-162).
T6 sequence: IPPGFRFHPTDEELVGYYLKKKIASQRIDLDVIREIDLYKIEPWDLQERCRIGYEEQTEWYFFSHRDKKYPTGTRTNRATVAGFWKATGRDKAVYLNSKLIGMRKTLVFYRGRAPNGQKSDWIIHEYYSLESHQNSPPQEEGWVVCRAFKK
The note with it: protein: recombinant; tags: GST; chain copies: 2; dsDNA, one strand shown. The essentials: as §1

In a further assay the target is GST-WRKY1(266-371) (Arabidopsis thaliana, UniProt Q9SI37 266-371). The conditions noted are these: protein: recombinant; tags: GST; dsDNA, one strand shown. The essentials:
as §1

The target in another assay is T7, GST-ANAC019 NAC domain (Arabidopsis thaliana, UniProt Q9C932 14-162).
T7 sequence: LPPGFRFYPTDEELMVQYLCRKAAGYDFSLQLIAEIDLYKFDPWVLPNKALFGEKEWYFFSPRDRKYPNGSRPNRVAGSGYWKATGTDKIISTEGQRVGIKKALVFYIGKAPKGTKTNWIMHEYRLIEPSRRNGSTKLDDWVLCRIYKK
The note with it: protein: recombinant; tags: GST; chain copies: 2; dsDNA, one strand shown. The essentials: as §1

The target in the next assay is T8, GST-ATAF1 NAC domain (Arabidopsis thaliana, UniProt Q39013 7-158).
T8 sequence: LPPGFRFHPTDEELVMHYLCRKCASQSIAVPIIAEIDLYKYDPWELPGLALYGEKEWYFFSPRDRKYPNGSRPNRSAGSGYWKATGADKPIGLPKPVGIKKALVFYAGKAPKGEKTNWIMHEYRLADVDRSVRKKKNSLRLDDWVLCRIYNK
The note with it: protein: recombinant; tags: GST; chain copies: 2; dsDNA, one strand shown. A digest of the protocol:
as §1

The target in assay [1] is T9, GST-ANAC092(1-285) full length (Arabidopsis thaliana, UniProt Q9FKA0 1-285).
T9 sequence: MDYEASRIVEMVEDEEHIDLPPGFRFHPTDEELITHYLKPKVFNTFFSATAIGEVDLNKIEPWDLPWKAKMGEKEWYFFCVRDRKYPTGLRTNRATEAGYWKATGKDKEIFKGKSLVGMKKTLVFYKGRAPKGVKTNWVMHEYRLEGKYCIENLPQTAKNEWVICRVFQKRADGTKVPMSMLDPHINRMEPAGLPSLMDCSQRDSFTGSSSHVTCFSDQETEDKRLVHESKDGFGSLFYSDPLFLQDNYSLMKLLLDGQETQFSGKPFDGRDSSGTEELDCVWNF
The conditions noted are these: protein: recombinant; tags: GST; chain copies: 2; dsDNA, one strand shown. The essentials: as §1

The next assay concerns the target T10, GST-VND7 NAC domain (Arabidopsis thaliana, UniProt Q9C8W9 9-158).
T10 sequence: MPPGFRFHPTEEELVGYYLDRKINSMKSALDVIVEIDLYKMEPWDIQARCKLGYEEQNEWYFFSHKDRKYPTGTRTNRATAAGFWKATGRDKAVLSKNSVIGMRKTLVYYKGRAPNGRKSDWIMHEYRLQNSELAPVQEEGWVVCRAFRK
The note with it: protein: recombinant; tags: GST; chain copies: 2; dsDNA, one strand shown. The essentials:
as §1

For another assay, the target named is T11, GST-NTL8 NAC domain (Arabidopsis thaliana, UniProt Q9XIN7 14-156).
T11 sequence: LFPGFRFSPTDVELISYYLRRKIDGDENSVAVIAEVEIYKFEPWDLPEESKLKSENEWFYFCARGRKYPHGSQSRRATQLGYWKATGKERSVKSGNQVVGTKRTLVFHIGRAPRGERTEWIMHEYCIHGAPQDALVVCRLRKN
The conditions noted are these: protein: recombinant; tags: GST; chain copies: 2; dsDNA, one strand shown. The essentials:
as §1

GST-WRKY1(266-371), sequence (Q9SI37 266-371): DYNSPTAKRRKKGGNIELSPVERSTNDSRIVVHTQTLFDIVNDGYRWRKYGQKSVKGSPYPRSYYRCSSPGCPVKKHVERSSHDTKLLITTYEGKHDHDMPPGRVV
GST-NTL6(1-168), sequence (Q9SCK6 1-168): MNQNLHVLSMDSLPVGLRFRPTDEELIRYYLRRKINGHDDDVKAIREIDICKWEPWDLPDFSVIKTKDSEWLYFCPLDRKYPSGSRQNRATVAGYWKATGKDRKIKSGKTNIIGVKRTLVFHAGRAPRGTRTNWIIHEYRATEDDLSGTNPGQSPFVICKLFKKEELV

Take TCGGTCAA: the binding signal amounted to 0.132 E-score with GST-ANAC092(1-176); 0.0645 E-score with GST-NTL6(1-168); 0.0819 E-score in the assay with GST-ANAC055(1-171); 0.097 E-score with GST-NAP(1-166); 0.0703 E-score in the assay with GST-NST2(1-184); 0.0612 E-score with GST-SND1(1-203). The binding signal with GST-VND3 NAC domain is 0.0724 E-score; with GST-WRKY1(266-371), 0.49 E-score.
In the case of CACGCTAC, the binding signal was determined as 0.46 E-score with GST-ANAC092(1-176); 0.167 E-score with GST-ANAC019 NAC domain; 0.0982 E-score with GST-ANAC055(1-171); 0.167 E-score in the assay with GST-ATAF1 NAC domain; 0.476 E-score in assay [1]; 0.298 E-score with GST-NST2(1-184). For the same sequence, the binding signal in the assay with GST-SND1(1-203) is 0.441 E-score; in the assay with GST-VND3 NAC domain it was 0.0671 E-score; with GST-VND7 NAC domain it was 0.135 E-score.
With ATTGCGTA, the binding signal with GST-ANAC092(1-176) is 0.482 E-score; with GST-ANAC019 NAC domain, 0.375 E-score; in the assay with GST-ANAC055(1-171), 0.333 E-score; with GST-ATAF1 NAC domain, 0.32 E-score; in assay [1], 0.485 E-score; with GST-NAP(1-166) it was 0.423 E-score. In addition, the binding signal in the assay with GST-NST2(1-184) is 0.409 E-score; with GST-NTL8 NAC domain it was 0.0931 E-score; with GST-SND1(1-203), 0.491 E-score; with GST-VND3 NAC domain it was 0.444 E-score; with GST-VND7 NAC domain, 0.453 E-score.
For the sequence ACGCTACT, the binding signal with GST-ANAC092(1-176) was 0.385 E-score; in the assay with GST-ANAC019 NAC domain, 0.123 E-score; in the assay with GST-ANAC055(1-171), 0.226 E-score; with GST-ATAF1 NAC domain it was 0.288 E-score; in assay [1], 0.425 E-score; in the assay with GST-NAP(1-166), 0.236 E-score. Also, the binding signal with GST-NST2(1-184) is 0.314 E-score; in the assay with GST-NTL8 NAC domain, 0.0894 E-score; in the assay with GST-SND1(1-203) it was 0.394 E-score; with GST-VND3 NAC domain, 0.241 E-score; in the assay with GST-WRKY1(266-371), 0.092 E-score.
For the sequence GGTCAAAA, the binding signal in the assay with GST-ANAC092(1-176) worked out at 0.0966 E-score; in the assay with GST-NTL6(1-168) it was 0.101 E-score; with GST-ANAC055(1-171) it was 0.0727 E-score; in the assay with GST-NTL8 NAC domain, 0.116 E-score; in the assay with GST-SND1(1-203), 0.123 E-score; in the assay with GST-VND3 NAC domain, 0.0741 E-score. Further, the binding signal in the assay with GST-WRKY1(266-371) is 0.478 E-score.
For the sequence ACGCTACC, the binding signal came to 0.455 E-score with GST-ANAC092(1-176); 0.118 E-score in the assay with GST-ANAC019 NAC domain; 0.144 E-score in the assay with GST-ATAF1 NAC domain; 0.48 E-score in assay [1]; 0.0969 E-score with GST-NAP(1-166); 0.34 E-score with GST-NST2(1-184). The binding signal came to 0.475 E-score with GST-SND1(1-203), 0.0872 E-score with GST-VND3 NAC domain and 0.181 E-score in the assay with GST-VND7 NAC domain.
Take GCACGCTA: the binding signal with GST-ANAC092(1-176) is 0.445 E-score; with GST-ANAC019 NAC domain it was 0.207 E-score; with GST-ANAC055(1-171), 0.117 E-score; in assay [1], 0.474 E-score; with GST-NST2(1-184), 0.173 E-score; with GST-SND1(1-203), 0.409 E-score. Also, the binding signal with GST-VND3 NAC domain stood at 0.111 E-score; with GST-VND7 NAC domain it was 0.0845 E-score.
As to CTTTACGC, the binding signal came to 0.294 E-score with GST-ANAC092(1-176); 0.0905 E-score with GST-ANAC019 NAC domain; 0.302 E-score in [1]; 0.081 E-score with GST-NAP(1-166); 0.193 E-score in the assay with GST-NST2(1-184); 0.408 E-score with GST-SND1(1-203). The binding signal with GST-VND3 NAC domain stood at 0.0839 E-score; with GST-VND7 NAC domain, 0.137 E-score.
